# Source: PubChem (Buhrlage Lab, Dana-Farber Cancer Institute and Novartis Institutes for BioMedical Research (Cambridge, Mass))
# Only some compounds are listed: those with a hit (about 13% of all), similar ones and a draw of the others.
# USP30 block: blocks human USP30 ubiquitin-rhodamine cleavage | inhibition, % at 25 µM | AID 1645860 | purified USP30, Ub-rhodamine cleavage fluorescence | 47,000 tested, 5.3% active
# USP17 block: inhibitors of human USP17 deubiquitinase. A8MUK1. purified USP17, Ub-rhodamine cleavage fluorescence, 3 h. inhibition, % at 50 µM. 47,000 tested, 6.5% active
# UCHL1 block: human UCHL1 deubiquitinase inhibition; 47,000 tested, 0.2% active; P09936; AID 1645859; purified UCHL1, Ub-rhodamine cleavage fluorescence; inhibition, % at 20 µM
# USP7 inh: human USP7 deubiquitinase inhibition; purified USP7, Ub-rhodamine cleavage fluorescence; inhibition, % at 20 µM; 47,000 tested, 0.3% active; AID 1645854
# Target sequence (Q93009 whole entry, looked up): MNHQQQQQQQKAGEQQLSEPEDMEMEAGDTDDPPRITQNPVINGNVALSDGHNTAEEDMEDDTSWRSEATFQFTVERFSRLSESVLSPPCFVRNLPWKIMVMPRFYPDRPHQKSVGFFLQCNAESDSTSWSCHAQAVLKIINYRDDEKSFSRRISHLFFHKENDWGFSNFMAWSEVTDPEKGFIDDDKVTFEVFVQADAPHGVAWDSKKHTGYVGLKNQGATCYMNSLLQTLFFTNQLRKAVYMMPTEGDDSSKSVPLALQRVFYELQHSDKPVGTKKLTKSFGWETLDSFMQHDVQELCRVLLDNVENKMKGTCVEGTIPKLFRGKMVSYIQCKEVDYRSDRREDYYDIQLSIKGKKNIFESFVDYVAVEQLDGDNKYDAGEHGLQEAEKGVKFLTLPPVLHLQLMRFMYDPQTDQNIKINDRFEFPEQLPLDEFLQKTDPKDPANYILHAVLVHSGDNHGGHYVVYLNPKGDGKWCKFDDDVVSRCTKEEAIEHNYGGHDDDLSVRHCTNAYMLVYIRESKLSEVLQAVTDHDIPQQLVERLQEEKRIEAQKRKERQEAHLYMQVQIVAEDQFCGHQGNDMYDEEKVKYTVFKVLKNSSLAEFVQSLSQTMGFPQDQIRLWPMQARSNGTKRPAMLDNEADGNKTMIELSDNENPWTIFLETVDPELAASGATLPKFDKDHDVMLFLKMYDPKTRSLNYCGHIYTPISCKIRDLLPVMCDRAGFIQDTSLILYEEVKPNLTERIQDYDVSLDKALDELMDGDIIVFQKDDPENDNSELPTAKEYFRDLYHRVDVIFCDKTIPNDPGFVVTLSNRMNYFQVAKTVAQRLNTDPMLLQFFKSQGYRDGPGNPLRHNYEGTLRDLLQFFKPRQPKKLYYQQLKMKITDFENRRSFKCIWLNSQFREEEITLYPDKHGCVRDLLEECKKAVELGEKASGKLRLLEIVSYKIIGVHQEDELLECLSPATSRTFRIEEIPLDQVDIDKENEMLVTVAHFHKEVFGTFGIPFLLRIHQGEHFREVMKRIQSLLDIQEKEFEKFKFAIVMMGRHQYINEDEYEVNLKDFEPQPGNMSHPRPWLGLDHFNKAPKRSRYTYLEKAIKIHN
# USP8 block: inhibitors of human USP8 deubiquitinase | P40818 | 47,000 tested, 4.2% active | inhibition, % at 20 µM | purified USP8, Ub-rhodamine cleavage fluorescence, 30 min
# USP10 block: human USP10 deubiquitinase inhibition | purified USP10, Ub-rhodamine fluorescence, 60 min | Q14694 | inhibition, % at 20 µM | 47,000 tested, 1.1% active
# Active calls of the source: *; nt = not tested or not shown. No stated cut-off is given here; in the data, active means inhibition above about 30%; inactive means the rest.
SMILES,USP30 block,USP17 block,UCHL1 block,USP7 inh,USP8 block,USP10 block
Cc1cc(N2CCOCC2)nc2ccc(NC(=O)CCC(=O)Nc3ccc(F)cc3)cc12,39.3*,60.4*,5.8,8.5,9.9,10.8
COc1ccccc1NC(=O)Cn1cc(C(=O)c2ccc(C)cc2)c(=O)c2cc(Cl)ccc21,24.9,60.5*,-0.6,8.0,2.4,31.0*
COc1ccc2nc(-c3cccc(NC(=O)C4CCCC4)c3)cn2n1,1.5,28.7,3.6,2.7,-0.5,2.7
CCCOC(=O)c1ccc(NC(=O)c2cccc(S(=O)(=O)N(C)c3ccc(OC)cc3)c2)cc1,-22.1,-2.4,5.1,8.8,0.0,5.3
Cc1cc(F)ccc1S(=O)(=O)N1CCC(c2nnc3n2CCNCC3)CC1,3.5,6.8,-3.1,4.1,5.6,1.9
O=S1(=O)CCN(Cc2cccnc2)c2c(Oc3ccccc3)nc(F)c(Cl)c21,11.1,15.5,5.2,-129.8,21.0,-1.2
Cc1ccc(CNC(=O)Cc2nnc(-c3ccc4ncccc4c3)o2)cc1,-114.6,31.2*,-5.9,-0.4,28.6,-4.7
O=C(NCc1ccc(F)cc1)c1cccc(COc2ccc3ccccc3c2)c1,11.0,7.6,1.2,11.4,7.8,5.0
CC(CCc1ccccc1)NC(=O)COc1ccc(Cl)c(Cl)c1 (configuration not stated),27.3,24.6,9.6,-32.3,16.6,12.9
NC(=O)c1cc2ccccc2nc1C1CCN(C(=O)c2ccncc2)CC1,-1.3,0.4,-1.9,2.6,3.6,0.5
CC1CCCN(S(=O)(=O)c2ccc(-n3cnc(C(=O)N4CCCC4)c3)nc2)C1 (configuration not stated),46.2*,29.5,0.0,3.6,-4.7,0.2
COc1cccc(-c2cn3c(-c4ccccc4)c(-c4ccccc4)nc3n2-c2cccc(Cl)c2)c1,5.7,27.9,4.7,4.3,81.2*,0.7
Cc1nc(C(=O)NC2(O)C(=O)c3ccccc3C2=O)cs1,35.4*,93.8*,29.2,-93.6,72.1*,26.8
COc1ccccc1C(=O)Nc1ccccc1-c1nc(-c2ccccn2)no1,nt,32.5*,5.9,6.1,7.9,7.4
Cc1cc(Nc2cccc(Cl)c2)n2nc(-c3cccnc3)nc2n1,-16.0,26.6,-1.3,-4.0,21.8,-9.2
CC(C)(C)c1cc2nc3c(c(=O)n2[nH]1)CN(Cc1ccc(Br)s1)CC3,21.2,6.5,3.0,8.6,40.1*,12.0
CCc1ccc(S(=O)(=O)N2CCCn3nnc(Cn4ccnc4)c3C2)cc1,16.0,1.3,1.3,1.8,-10.4,1.8
CC(=O)Nc1cc2nc3ccccc3oc-2cc1=O,9.8,21.9,-0.1,6.4,-4.1,-0.1
O=C(CSc1ncn(-c2ccccc2)n1)Nc1ccc(Cc2ccncc2)cc1,39.4*,41.1*,4.1,10.7,8.6,14.7
CCN1CCc2nc(-c3ccc(F)cc3)n(CC(=O)N(CC)c3ccccc3)c(=O)c2C1,-100.6,-5.9,-0.8,0.0,47.5*,-3.3
Fc1ccc(Cn2c(C3CCCO3)nc3ccccc32)cc1 (configuration not stated),9.6,-3.6,-1.2,-146.0,6.6,-1.1
COc1ccc(OC)c(S(=O)(=O)Nc2ccc3cn[nH]c3c2)c1,8.2,6.4,3.1,-1.7,1.0,3.1
COc1ccccc1-c1noc(Cn2cnc3c(nnn3Cc3ccc(F)cc3)c2=O)n1,15.4,-4.0,2.9,-5.0,-8.3,7.9
COCCN1CCS(=O)(=O)c2c(Cl)c(F)nc(Oc3ccc(OC)cc3)c21,-6.8,0.2,-1.6,-44.6,5.1,1.9
CCOC(=O)C(C)Sc1ncnc2c1sc1nc(N3CCCC3)c3c(c12)CC(C)(C)OC3 (configuration not stated),-70.4,-7.4,0.0,-1.4,45.7*,-4.2
COc1ccc(C2[C@@H]3CCCC[C@]3(O)CCN2C(=O)/C=C/c2ccccc2)cc1 (some centres not stated),-5.7,-10.3,1.0,-3.5,-28.9,-1.1
COc1ccc(-c2ccc3cc(C(=O)O)ccc3c2)cc1C12CC3CC(CC(C3)C1)C2,11.2,-17.1,5.2,-13.5,65.7*,80.2*
O=C(/C=C/c1ccco1)Nc1nc2n(n1)C(c1ccccc1)CC(=O)N2 (configuration not stated),-195.2,-6.8,-32.8,-80.1,-8.5,-8.1
Cc1ccc(NC(=O)Cn2c(N3CCOCC3)nc3cc(C)n(C)c3c2=O)cc1,49.0*,14.3,1.3,1.3,5.0,-4.0
COC(=O)c1ccc(NC(=O)c2cccc3c2SCCC3=O)cc1,4.0,36.2*,1.4,2.1,8.2,0.1
